Consider 39 molecules from PubChem BioAssay (NCATS).

A number with no mark means an inactive call.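 The calls were made as follows, unless noted: active = compounds whose dose series gives a full or clear partial fitted curve of increased nuclear translocation; inconclusive = weak partial curve or effect only at the top dose; inactive = no dose-dependent translocation response.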
Potency is read from the fitted curve at half-maximal effect.

The target of the first assay is Glucocorticoid receptor (Homo sapiens) (UniProt P04150). Put plainly: GR-GFP Redistribution (AID 450). Particulars: U2OS GR-GFP nuclear translocation, laser cytometry, 2 h; series mostly up to 20.6 µM.
Sequence of Glucocorticoid receptor (Homo sapiens) (P04150 whole entry, looked up): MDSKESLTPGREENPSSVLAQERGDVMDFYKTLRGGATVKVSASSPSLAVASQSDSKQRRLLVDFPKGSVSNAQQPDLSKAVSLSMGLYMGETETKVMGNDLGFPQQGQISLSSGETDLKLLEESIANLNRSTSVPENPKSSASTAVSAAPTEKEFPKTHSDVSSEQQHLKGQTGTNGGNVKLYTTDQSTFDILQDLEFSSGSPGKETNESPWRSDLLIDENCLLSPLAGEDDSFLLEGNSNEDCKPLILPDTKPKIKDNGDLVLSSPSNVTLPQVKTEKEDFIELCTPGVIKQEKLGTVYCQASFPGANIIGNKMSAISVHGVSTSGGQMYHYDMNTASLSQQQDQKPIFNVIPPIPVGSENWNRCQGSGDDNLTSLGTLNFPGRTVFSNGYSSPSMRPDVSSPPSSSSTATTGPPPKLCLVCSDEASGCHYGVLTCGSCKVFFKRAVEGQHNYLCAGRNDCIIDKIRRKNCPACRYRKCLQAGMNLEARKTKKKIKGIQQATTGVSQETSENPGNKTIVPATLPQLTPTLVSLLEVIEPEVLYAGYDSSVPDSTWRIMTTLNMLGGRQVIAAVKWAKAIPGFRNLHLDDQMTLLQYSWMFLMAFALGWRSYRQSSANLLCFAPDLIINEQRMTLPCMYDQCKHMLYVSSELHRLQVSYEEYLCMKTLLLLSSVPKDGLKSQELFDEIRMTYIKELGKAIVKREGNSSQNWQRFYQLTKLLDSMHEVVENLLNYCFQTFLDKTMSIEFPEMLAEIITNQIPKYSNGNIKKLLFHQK
Take `CCCN(CCC)c1nc2ccccc2nc1C(C#N)C(=O)OC(C)COC` (centres undefined): the Potency was more than 20.6 µM.

Regarding `CCOC(=O)C1=C(C)NC(C)=C(C(=O)OC)[C@H]1c1cccc(Cl)c1Cl`, the Potency was more than 46 µM. Take `CCc1nc(N2CCCC2)c(C#N)c2c1CCCC2`: the Potency is more than 20.6 µM. For the molecule `CC[C@H](c1ccccc1)c1cc(C(C)(C)C)cc(C(C)(C)C)c1O`, the Potency was more than 46 µM. Consider `CCCCCNC(=O)c1c(N)n(/N=C/c2ccco2)c2nc3ccccc3nc12`, for which the Potency is more than 20.6 µM. `COc1ccc(C2=CC(c3ccc(C)cc3)n3nnnc3N2)cc1` (centres undefined): the Potency is more than 20.6 µM. As to `CC(C)Oc1ccc(C(=O)CCN2CCCCC2)cc1`, the Potency is more than 20.6 µM. On the same count and under the same terms, in the case of `COc1cccc(/C(O)=C2/C(=O)C(=O)N(CCCN(C)C)C2c2cccc(Cl)c2)c1` (centres undefined) it was more than 20.6 µM; in that of `COC(=O)c1[nH]c2cc(OC)ccc2c1NC(=O)CCN1CCCC(C)(C)C1`, more than 20.6 µM; in that of `C[N+](C)(C)CCN(Cc1cccs1)c1ccccn1`, more than 46 µM.

In the case of `Cc1cccn2c(=O)c(/C=C(\C#N)S(=O)(=O)c3ccccc3)c(N3CCN(C)CC3)nc12`, the Potency is more than 20.6 µM. Consider `Clc1ccc([C@@H](c2ccccc2Cl)C(Cl)Cl)cc1`, for which the Potency is more than 46 µM. With `CCOCCSc1nc2c(c(=O)[nH]c(=O)n2C)n1CCCc1ccccc1`, the Potency was more than 20.6 µM. Regarding `COc1nc(N(C)S(=O)(=O)c2ccc(C)cc2)nc(C)c1Cl`, the Potency was more than 20.6 µM. Still for that read-out and setting: then `CCOC(=O)c1sc2c(c1C)c(=O)c(C(=O)OCC)cn2CC`, with more than 20.6 µM; and `CCC(=O)Nc1c(C#N)c2nc3ccccc3nc2n1C1CCCCC1`, with more than 20.6 µM; and `Cc1ccc(S(=O)(=O)c2cc3c(=O)n4ccccc4nc3n(C)c2=N)cc1`, with more than 20.6 µM. With `CC(CN1CCN(C)CC1)OC(=O)c1ccc(Cl)cc1Cl` (centres undefined), the Potency was more than 20.6 µM. `NC[C@@H]1O[C@@H](O[C@H]2[C@@H](O)[C@H](O[C@@H]3[C@H](O)[C@H](N)C[C@H](N)[C@H]3O[C@@H]3O[C@@H](CO)[C@H](O)[C@H](O)[C@@H]3N)O[C@H]2CO)[C@H](N)[C@H](O)[C@@H]1O`: the Potency is more than 46 µM. Regarding `CCc1ccc(-c2cn3nc(C)c(C)nc3n2)cc1`, the Potency was more than 20.6 µM. `N#Cc1c(N)n(CCOC(=O)c2ccc(Cl)cc2)c2nc3ccccc3nc12`: the Potency is more than 20.6 µM. For `COCCCNC(=O)c1c(N)n(/N=C/c2cccnc2)c2nc3ccccc3nc12`, the Potency is more than 20.6 µM. On the same count and under the same terms, in the case of `CC12CN3CC(C)(CN(C1)C3c1ccc(Br)cc1O)C2` (centres undefined) it was more than 20.6 µM. As for `C[N+](C)(C)[C@@H](C1=CCCC1=O)c1ccccc1`, the Potency is more than 46 µM.

In the case of `CC1(C)CCN(Cc2ccccc2)C1CC#N` (centres undefined), the Potency is more than 20.6 µM. With `Cc1cccc(CNc2ccnc(-c3ccc(N(C)C)cc3)n2)c1`, the Potency was more than 46 µM. Take `Cc1ccc(CNC(=O)c2cc3c(=O)n4ccccc4nc3n(Cc3ccco3)c2=N)cc1`: the Potency was more than 20.6 µM. Same read-out and setting: in the case of `O=C(CCN1CCc2ccccc2CC1)c1ccc2c(c1)OCCO2` it was more than 20.6 µM; in that of `CNc1oc(-c2ccccc2Cl)nc1C#N`, more than 20.6 µM. Turning to `N#CC1=C(N)OC2=C(C(=O)CCC2)[C@]12C(=O)N(CC(N)=O)c1ccccc12`, the Potency was more than 20.6 µM.

Turning to `c1ccc2c(c1)NC(c1ccncc1)n1c-2nc2ccccc21` (centres undefined), the Potency was more than 20.6 µM. On the same count and under the same terms, in the case of `O=C1c2ccccc2-c2onc3ccc(NCc4ccco4)c1c23` it was more than 20.6 µM. Consider `Cc1nc(Sc2cccn2C)c(C(F)(F)F)c(=O)[nH]1`, for which the Potency was more than 20.6 µM.

In the case of `CCC1(C)Cc2c(sc3c2c(=O)n(C)c2nnc(SCc4ccc5c(c4)OCO5)n32)CO1` (centres undefined), the Potency was more than 20.6 µM.

For the molecule `CCN1CCN(c2nc3c(C)cccn3c(=O)c2/C=C(\C#N)S(=O)(=O)c2ccccc2)CC1`, the Potency was more than 20.6 µM. Consider `Cc1ccccc1C(=O)c1ccc2c(c1)n(C)c(=O)n2C`, for which the Potency is more than 20.6 µM. Still for that read-out and setting: then `N=c1c(C(=O)NCc2ccccc2)cc2c(=O)n3ccccc3nc2n1Cc1ccco1`, with more than 20.6 µM; and `CCc1cc(=O)oc2c(CN3CCCC3)c(O)c(Cl)cc12`, with more than 20.6 µM. Regarding `O=C(c1ccc(=O)oc1)N1CCOCC1`, the Potency is more than 20.6 µM.

A further assay has the same target. As to the kind of experiment: GR-EFC Redistribution (AID 451; calls by dose curve). Particulars: CHO-K1 GR-EFC translocation, beta-gal luminescence, 2 h. A digest of the protocol:
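CHO-K1 cells expressing nuclear EA and GR-ED fragments of b-gal; compounds titrated up to 46 uM final, 2 h at 37 C. GR nuclear translocation read as complemented b-gal luminescence after 1 h RT detection.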
For the molecule `CC[C@H](c1ccccc1)c1cc(C(C)(C)C)cc(C(C)(C)C)c1O`, the Potency is more than 9.22 µM. On to `C[N+](C)(C)CCN(Cc1cccs1)c1ccccn1`, for which the Potency is more than 9.22 µM.

Consider `Clc1ccc([C@@H](c2ccccc2Cl)C(Cl)Cl)cc1`, for which the Potency is more than 46 µM. The same measure, in the same setting: in the case of `NC[C@@H]1O[C@@H](O[C@H]2[C@@H](O)[C@H](O[C@@H]3[C@H](O)[C@H](N)C[C@H](N)[C@H]3O[C@@H]3O[C@@H](CO)[C@H](O)[C@H](O)[C@@H]3N)O[C@H]2CO)[C@H](N)[C@H](O)[C@@H]1O` it was more than 46 µM. On to `Cc1cccc(CNc2ccnc(-c3ccc(N(C)C)cc3)n2)c1`, for which the Potency is more than 46 µM.
